# Laboratory results: PMC11995724, “Antibiotic target discovery by integrated phenotypic and activity-based profiling of electrophilic fragments” (Cell chemical biology, 2025)
# Among all 3,200 compounds or so, about 110 (3.4%) showed an effect of 50% or more. Only a selection was taken, and strong results are over-represented in it overall.
# System: T1, V. cholerae SAD30
# T1 construct: SAD30
# Parameters: species or system S. aureus MSSA476 (TSB) or V. cholerae SAD30 (LB); 384-well bacterial growth screen at 25 uM, OD600 relative to DMSO control
# Settings: relative growth, OD600, LB; 25 µM; inhibitor
row,Structure (SMILES),% of control remaining [%]
1,"O=C(CCl)c1ccc(Oc2ccccc2)cc1 [10-G20, 2-chloro-1-(4-phenoxyphenyl)ethan-1-one]",25.2484
2,"CCCn1c(C)cc(C=C(C#N)C(=O)Nc2ccc3c(c2)OCO3)c1C [9-G07, N-(1,3-dioxaindan-5-yl)-2-cyano-3-(2,5-dimethyl-1-propyl-1H-pyrrol-3-yl)prop-2-enamide]",88.5792
3,"C=CC(=O)NCCc1csc(C)n1 [1-D13, N-[2-(2-methyl-1,3-thiazol-4-yl)ethyl]prop-2-enamide]",86.9955
4,"C=CC(=O)N1CCC(NC(C)=O)(c2noc(C)n2)C1 (stereo not drawn) [2-G16, N-[3-(5-methyl-1,2,4-oxadiazol-3-yl)-1-(prop-2-enoyl)pyrrolidin-3-yl]acetamide]",100.077
5,"CCc1ccc(NC(=O)C(C#N)=Cc2cccnc2)cc1 [8-G04, 2-cyano-N-(4-ethylphenyl)-3-(pyridin-3-yl)prop-2-enamide]",83.8205
6,"CC(Cl)C(=O)Nc1ccccc1[N+](=O)[O-] (stereo not drawn) [4-G18, 2-chloro-N-(2-nitrophenyl)propanamide]",96.0966
7,"CC(Cl)C(=O)NCCc1cn(C)nn1 (stereo not drawn) [7-A14, 2-chloro-N-[2-(1-methyl-1H-1,2,3-triazol-4-yl)ethyl]propanamide]",82.7358
8,"C=CC(=O)N1CCC(C(=O)N2CCC[C@H]2c2ncn[nH]2)CC1 [2-D12, 1-{4-[(2S)-2-(1H-1,2,4-triazol-5-yl)pyrrolidine-1-carbonyl]piperidin-1-yl}prop-2-en-1-one]",91.1223
9,"CC(Cl)C(=O)NCCc1ccc(F)cc1 (stereo not drawn) [6-F06, 2-chloro-N-[2-(4-fluorophenyl)ethyl]propanamide]",86.757
10,"Cc1cc(C(=O)CCl)c(C)n1-c1ccc(Cl)c(Cl)c1 [10-D18, 2-chloro-1-[1-(3,4-dichlorophenyl)-2,5-dimethyl-1H-pyrrol-3-yl]ethan-1-one]",108.475
11,"CS(=O)(=O)Nc1ccc(C(=O)CCl)cc1 [10-D19, N-[4-(2-chloroacetyl)phenyl]methanesulfonamide]",31.3267
12,"C=CC(=O)NCC(c1c(F)cccc1F)N1CC(C)OC(C)C1 (stereo not drawn) [1-I13, N-[2-(2,6-difluorophenyl)-2-(2,6-dimethylmorpholin-4-yl)ethyl]prop-2-enamide]",82.5112
13,"O=C(CCl)NCc1ccc(OC(F)(F)F)cc1 [6-G08, 2-chloro-N-{[4-(trifluoromethoxy)phenyl]methyl}acetamide]",91.3072
14,"N#CC(=Cc1ccc(OC(F)F)cc1)C(=O)N1CCCC1 [8-L22, 3-[4-(difluoromethoxy)phenyl]-2-(pyrrolidine-1-carbonyl)prop-2-enenitrile]",77.0224
15,"N#CC(=Cc1ccsc1)C(=O)Nc1ccccc1Cl [9-O05, N-(2-chlorophenyl)-2-cyano-3-(thiophen-3-yl)prop-2-enamide]",98.9123
16,"O=C(CCl)Nc1cc2c(cc1[N+](=O)[O-])OCCCO2 [4-O05, 2-chloro-N-(8-nitro-3,4-dihydro-2H-1,5-benzodioxepin-7-yl)acetamide]",108.001
17,"O=C(CCl)NC(c1ccccc1)C1CCCC1 (stereo not drawn) [6-O18, 2-chloro-N-[cyclopentyl(phenyl)methyl]acetamide]",92.0656
18,"COCc1ncc2c(n1)CC1CCC2N1C(=O)C(C)Cl (stereo not drawn) [7-M20, 2-chloro-1-[5-(methoxymethyl)-4,6,12-triazatricyclo[7.2.1.0,2,7]dodeca-2,4,6-trien-12-yl]propan-1-one]",81.4142
19,"CC(Cl)C(=O)N(C)C[C@@H]1C[C@H](F)CN1c1ccnc(N(C)C)n1 (stereo partly drawn) [7-K16, 2-chloro-N-{[(2S,4S)-1-[2-(dimethylamino)pyrimidin-4-yl]-4-fluoropyrrolidin-2-yl]methyl}-N-methylpropanamide]",71.1052
20,"Cc1c(Cl)cccc1NC(=O)C(C)Cl (stereo not drawn) [6-I10, 2-chloro-N-(3-chloro-2-methylphenyl)propanamide]",83.2686
21,"C=CC(=O)N1CCC(C(=O)NC[C@H]2C[C@@H](O)C2)(c2ccccc2)CC1 [3-O04, 4-phenyl-1-(prop-2-enoyl)-N-{[(1s,3s)-3-hydroxycyclobutyl]methyl}piperidine-4-carboxamide]",105.852
22,"COc1ccc(C(=O)CCl)cc1Cl [10-D10, 2-chloro-1-(3-chloro-4-methoxyphenyl)ethan-1-one]",0.9351
23,"O=C(CCl)N1CCC1c1cccc(F)c1 (stereo not drawn) [5-K10, 2-chloro-1-[2-(3-fluorophenyl)azetidin-1-yl]ethan-1-one]",86.5819
24,"CCn1cc(N2C(=O)C=CC2=O)cn1 [10-I21, 1-(1-ethyl-1H-pyrazol-4-yl)-2,5-dihydro-1H-pyrrole-2,5-dione]",56.731
25,"Cc1ccc(C=C(C#N)C(=O)NCc2ccco2)o1 [8-P19, 2-cyano-N-[(furan-2-yl)methyl]-3-(5-methylfuran-2-yl)prop-2-enamide]",80.6934
26,"Cc1cc(NC(=O)CN(C)C(=O)C(C)Cl)no1 (stereo not drawn) [7-M19, 2-chloro-N-methyl-N-{[(5-methyl-1,2-oxazol-3-yl)carbamoyl]methyl}propanamide]",81.8107
27,"CC(=O)N1CCc2cc(C(=O)C(C)Cl)ccc21 (stereo not drawn) [10-L22, 1-(1-acetyl-2,3-dihydro-1H-indol-5-yl)-2-chloropropan-1-one]",100.214
28,"O=C1C=CC(=O)N1CCc1ccc(F)cc1 [10-C21, 1-[2-(4-fluorophenyl)ethyl]-2,5-dihydro-1H-pyrrole-2,5-dione]",34.7555
29,"COc1ccc(C=C(C#N)C(=O)Nc2ccc(Cl)c(Cl)c2)cc1 [8-C03, 2-cyano-N-(3,4-dichlorophenyl)-3-(4-methoxyphenyl)prop-2-enamide]",89.395
30,"C=CC(=O)N1CCC(c2nc(C3CC3)no2)C1 (stereo not drawn) [2-E09, 1-[3-(3-cyclopropyl-1,2,4-oxadiazol-5-yl)pyrrolidin-1-yl]prop-2-en-1-one]",93.9014
